The values below come from PMC4552634, “A New Set of Chemical Starting Points with Plasmodium falciparum Transmission-Blocking Potential for Antimalarial Drug Discovery” (PLoS ONE, 2015).

Where two headings read alike, the source gives them in different places. Out of some 13,000 compounds screened, about 3,200 (25%) showed an effect of 50% or more. Some of the results follow.

What is called % Inhibition is the drop in the measured response relative to a control, in per cent.

The experiment relates to P. falciparum stage V gametocytes. Details: BacTiter-Glo ATP luminescence viability of purified stage V gametocytes in 384-well plates, per cent inhibition versus DMSO. The settings on record: 48 h, 5 µM, inhibitor.

For the compound `Cn1c(=N)cc(-c2ccc(Br)cc2)c2c(=O)[nH]c(N)nc21` [TCMDC-137743], the “% Inhibition” value is 6.431%.
Still for that read-out and setting: with `Cc1nc2c(c(O)c1Cl)-c1ccc(Oc3cccc(C(F)(F)F)c3)cc1C2=O` [TCMDC-136021] the figure was 8.301%; with `CC1Cc2ccccc2N1CC(=O)Nc1cc(C(F)(F)F)ccc1-n1cncn1` (centres unmarked) [TCMDC-124870], -73.33%; with `COc1ccc2ccccc2c1CCCCN1CCN(CC(c2ccc(F)cc2)N2CCC(N3CCCC3)CC2)CC1` (centres unmarked) [TCMDC-135866], 9.799%.
Consider `COc1cc(N(Cc2ccc(F)cc2)C(=O)c2ccc(-c3ccccc3)cc2)ccc1OCCN1CCCC1` [TCMDC-140662], for which the “% Inhibition” value is listed as 28.65%.
Consider `NC(=O)c1cccc(C(=O)Nc2cccc(-c3cccc(-c4nc5ccc(C(F)(F)F)cc5[nH]4)c3)c2)c1` [TCMDC-132199], for which the “% Inhibition” value turned out to be -28.51%.
The same measure, in the same setting: in the case of `COc1ccc(C(=O)C2CC2CN(C)CC(O)c2cc(C)c(OC)cc2C)cc1` (stereo not drawn) [TCMDC-136800] it was 56.77%.
Still for that read-out and setting: in the case of `COc1cccc(CNC[C@@H](O)[C@H](Cc2ccccc2)NC(=O)c2cc(NC(C)C)cc(N3CCCCS3(=O)=O)c2)c1` [TCMDC-135205] it was 28.03%; in that of `CC(=O)N(Cc1cccc(-c2ccc(CNCCc3ccccc3)cc2)c1)C1CCN(Cc2ccccc2)CC1` [TCMDC-140528], 44.2%.
On the same count and under the same terms, with `CN(C)CC(=O)Nc1ccc(-c2ccc3ccnc(N)c3c2)cc1` [TCMDC-133427] the figure was 67.97%.
Turning to `CC(=O)c1ccc2cc(C(=O)NC3CCC(CCN4CCc5ccc(-c6noc(C)n6)cc5CC4)CC3)[nH]c2c1` (stereo not drawn) [TCMDC-140072], the “% Inhibition” value was determined as -66.89%.
As to `NC(N)=Nc1nc(-c2cc(NC(=O)C(F)(F)F)cc([N+](=O)[O-])c2)cs1` [TCMDC-137440], the “% Inhibition” value came out at -35.18%.
Consider `Cc1[nH]c(C)c(-c2ccc(Oc3ccc(Cl)cc3)cc2)c(=O)c1I` [TCMDC-137393], for which the “% Inhibition” value is reported as 12.14%.
With `COc1cccc(C(C)(C)NC[C@@H](O)[C@H](Cc2ccccc2)NC(=O)c2cc(C3CCCC3)cc(N3CCCCS3(=O)=O)c2F)c1` [TCMDC-135510], the “% Inhibition” value is reported as 45.23%.
On the same count and under the same terms, in the case of `CCN(CC)CCOc1ccc(C(O)(C#CC(O)(c2ccccc2)c2ccc(OCCN(CC)CC)cc2)c2ccccc2)cc1` (centres unmarked) [TCMDC-137197] it was 109.6%; in that of `COc1ccc(-c2cccc(NC(=O)c3ccc(C#N)cc3)c2)cc1CN1CCCC1` [TCMDC-132611], 11.39%.
On the same count and under the same terms, in the case of `Cc1cccc2c(CON3C(N)=NC(N)=NC3(C)C)cccc12` [TCMDC-131325] it was 30.52%; in that of `COC(=O)c1cccc(CNCc2ccc(-c3cccc(-c4nc5cc(C(F)(F)F)ccc5[nH]4)c3)cc2)c1.O=C(O)C(F)(F)F` [TCMDC-132947], -37.36%; in that of `Cc1cccc2nc(-c3ccc(-c4ccc(CNCCCN5CCCC5=O)cc4)s3)[nH]c12.O=C(O)C(F)(F)F` [TCMDC-132755], 11.61%.
On the same count and under the same terms, in the case of `COc1ccccc1CNC(=O)C(=O)Nc1c(-c2ccccc2)[nH]c2ccccc12` [TCMDC-124999] it was -88.11%; in that of `N=C(NCCCCC1CCCCC1)c1cccc(C(=N)NCCCCC2CCCCC2)n1` [TCMDC-137452], 115.6%; in that of `COc1cc(F)c2ncc(Cl)c([C@@H](O)CN3CCC(NCc4cc5c(cn4)OCCO5)CC3)c2c1` [TCMDC-135475], 41.87%.
In the case of `CS(=O)(=O)c1ccc(CNCc2cccc(-c3cccc(-c4nc5cc(C(F)(F)F)ccc5[nH]4)c3)c2)cc1.O=C(O)C(F)(F)F` [TCMDC-132899], the “% Inhibition” value is -4.854%.
The same measure, in the same setting: with `COc1cccc(Nc2c(C(N)=O)cnc3ccc(-c4ccc([S+](C)[O-])cc4)cc23)c1` (centres unmarked) [TCMDC-135184] the figure was 93.94%; with `COc1cccc2cc(C(=O)N[C@@H](CC(C)C)C(=O)N[C@H](C=NN3CC(=O)NC3=O)CC(C)C)oc12` [TCMDC-136063], 6.388%.
Same read-out and setting: with `COc1ccc2nccc([C@@H](O)CN3CCC(NCc4ccc5scnc5c4)CC3)c2c1` [TCMDC-141081] the figure was 9.68%; with `CC(=O)c1ccc(NC(=O)Nc2ccc(N(C)c3ccnc(Nc4cccc(CS(C)(=O)=O)c4)n3)cc2)cc1` [TCMDC-138736], -10.01%.
Turning to `C/C=C1\CN2CC[C@H]1C[C@H]2[C@H](O)c1ccnc2ccc(OC)cc12` [TCMDC-138275], the “% Inhibition” value (% Inhibition) came out at 1.908%.
`COc1ccc(C(=O)CCc2ccc(O)cc2)cc1` [TCMDC-124290]: the “% Inhibition” value is -50.17%.
As to `O=C(O)c1ccc2nc(-c3ccccn3)c(-c3ccccn3)nc2c1` [TCMDC-123820], the “% Inhibition” value is -4.631%.
In the case of `OC(c1cccc2ccccc12)C1CN(CCc2ccccc2)CCC1(O)c1ccccc1` (centres unmarked) [TCMDC-131998], the “% Inhibition” value was found to be 42.45%.
Turning to `CC(C)(C)c1cc(C(=O)N2CCC(c3ccccn3)CC2)n(Cc2ccccc2)n1` [TCMDC-133770], the “% Inhibition” value is reported as -53.32%.
As for `COc1cc(NC(=O)NC(CCN2CCC3(CCc4ccccc43)CC2)c2ccc(Cl)c(Cl)c2)cc(OC)c1OC` (stereo not drawn) [TCMDC-141765], the “% Inhibition” value is -19.84%.
For `COc1ccc(-n2ccnc2SCC(=O)Nc2cccc(C(F)(F)F)c2)c(OC)c1` [TCMDC-123545], the “% Inhibition” value was -5.921%.
Same read-out and setting: in the case of `Clc1ccc(NC(=NCCCCCCCN=C(Nc2ccc(Cl)cc2)Nc2ccc(Cl)cc2)Nc2ccc(Cl)cc2)cc1` [TCMDC-137529] it was 128.8%; in that of `COc1cccc(NC(=O)[C@H](C(C)C)n2c(=O)[nH]c3ccccc3c2=O)c1` [TCMDC-125133], 96.89%; in that of `Oc1cc2c(cc1CN1CCN(Cc3ccccc3F)CC1)CCC2` [TCMDC-125013], -13.06%.
With `Cc1nc2ccc(F)cc2n1C1CCN(C(=O)Cc2ccc(F)c(F)c2)CC1` [TCMDC-124794], the “% Inhibition” value is on record as 73.02%.
Still for that read-out and setting: with `CC1(C)N=C(N)N=C(N)N1OCCCOc1ccc([N+](=O)[O-])cc1` [TCMDC-131610] the figure was 2.796%; with `CCc1cccc(OCCCON2C(N)=NC(N)=NC2(C)C)c1` [TCMDC-131306], 2.586%.
Take `O=C(Nc1ccc(Oc2ccccc2)cc1)N1CCC(CCN2CCC(c3c[nH]c4ccccc34)CC2)CC1` [TCMDC-140190]: the “% Inhibition” value amounted to 106%.
Same read-out and setting: in the case of `O=C(Cc1ccccc1)NC(c1ccco1)c1cc(Cl)c2cccnc2c1O` (centres unmarked) [TCMDC-125561] it was -24.24%.
As to `Cc1cc(C(F)(F)F)n2nc(C(=O)N(C)Cc3cncn3Cc3ccc(F)cc3)cc2n1` [TCMDC-132466], the “% Inhibition” value was found to be 29.43%.
On the same count and under the same terms, in the case of `COc1cc(NCC(O)CNc2cc(OC)c3ccccc3n2)nc2ccccc12` [TCMDC-139360] it was 55.11%; in that of `CCN(CCCN1CCCCC1)c1cc(C)nc(Nc2ccc(Cl)cc2)n1` [TCMDC-137488], -3.889%.
Consider `CCOC(=O)c1ccc(NC(=O)Nc2ccc(-c3ccc(-c4nc5cccc(C)c5[nH]4)s3)cc2)cc1` [TCMDC-133259], for which the “% Inhibition” value is reported as -10.61%.
On the same count and under the same terms, with `CCNc1cc(C(=O)N[C@@H](Cc2ccccc2)[C@H](O)CNC2CCCCC2)cc(N2CCCCS2(=O)=O)c1` [TCMDC-134676] the figure was 26.1%.
Turning to `O=C(Nc1cccc(-c2csc(-c3nc4ccccc4[nH]3)c2)c1)c1ccoc1` [TCMDC-132404], the “% Inhibition” value is on record as 1.607%.
As for `CCN(CC)CCN(Cc1ccc(-c2ccc(C(F)(F)F)cc2)cc1)C(=O)Cn1c(CCc2c(F)cccc2F)nc(=O)c2ccccc21` [TCMDC-140950], the “% Inhibition” value is on record as 87.94%.
Same read-out and setting: with `Cc1ccc(Cn2c(N3CCC(C(=O)NCc4cccs4)CC3)nc3ccccc32)cc1` [TCMDC-124400] the figure was 16.64%; with `CCc1ccc(CN2CCC(CNC(=O)c3cc(-c4ccccc4Cl)cs3)C2)cc1` (centres unmarked) [TCMDC-134433], 74.35%; with `O=C(NC1CCN(CCC[C@]2(c3ccc(Cl)c(Cl)c3)CCCN(C(=O)c3ccccc3)C2)CC1)c1ccc(Cl)cc1` [TCMDC-141713], -34.58%.
For `CCCCCCCc1cc(=O)c2ccccc2[nH]1` [TCMDC-132026], the “% Inhibition” value was 46.19%.
On the same count and under the same terms, with `OCCCCCCNc1nc(NCc2ccccc2-c2ccc(C(F)(F)F)cc2)nc(N2CCNCC2)n1` [TCMDC-134126] the figure was 66.94%; with `CN(C)CCNCc1ccc(-c2ccc(-c3nc4ccc(F)cc4[nH]3)cc2)cc1` [TCMDC-132681], 40.34%; with `CN(C)c1ccc(-c2ccc(C(=O)NC3CCN(Cc4ccccc4)CC3)s2)cc1` [TCMDC-134367], 44.5%.
On the same count and under the same terms, in the case of `O=C(Nc1ccc2c(c1)CCN(C1CCC1)CC2)c1ccc(-c2cn3ccccc3n2)cc1` [TCMDC-135460] it was 75.27%; in that of `CC(C)[C@H](NC(=O)c1ccc(O)c(-c2cccc(C(F)(F)F)c2)c1)C(=O)NC1CCCc2ccccc21` (some centres unmarked) [TCMDC-140819], -19.12%; in that of `Cc1nc(-c2cccc(NC(C)C(=O)Nc3cc(C(F)(F)F)ccc3N3CCOCC3)c2)cs1` (centres unmarked) [TCMDC-125304], -35%.
For `c1ccc(-c2cc3cccc(-c4nc5ccncc5[nH]4)c3o2)cc1` [TCMDC-140516], the “% Inhibition” value was determined as 7.065%.
Turning to `CC(NC(C)(C)C)C(O)c1ccc(Cl)c(C(F)(F)F)c1` (centres unmarked) [TCMDC-137910], the “% Inhibition” value is -2.927%.
Still for that read-out and setting: with `CC1(C)N=C(N)N=C(N)N1OCCCOc1cccc(Cl)c1` [TCMDC-131762] the figure was 16.24%.
The same measure, in the same setting: in the case of `CCOc1ccc(Br)cc1/C=C/C(=O)Nc1ccc2c(c1)CN(C)CCC2` [TCMDC-133944] it was 3.1%.
`Nc1nc(N)c2c(ccc3nn(C4CCCC4)cc32)n1` [TCMDC-137960]: the “% Inhibition” value is given as -20%.
With `COc1ccc(NC(=O)Nc2cccc(-c3cccc(-c4nc5ccccc5[nH]4)c3)c2)cc1` [TCMDC-133246], the “% Inhibition” value is recorded as -3.32%.
Turning to `NC(=O)c1sc(-n2cnc3ccccc32)cc1OCc1ccccc1[N+](=O)[O-]` [TCMDC-134488], the “% Inhibition” value is 13.6%.
As for `CCN(CC)CCN(Cc1ccc(-c2ccc(C(F)(F)F)cc2)cc1)C(=O)Cn1cc(CCCc2cccc(F)c2F)c(=O)c2ccccc21` [TCMDC-141331], the “% Inhibition” value is given as 81.22%.
Still for that read-out and setting: in the case of `CCN(CC)/C(=N/C(=N)NCc1cccc(Cl)c1)NCCCCCCN/C(=N\C(=N)NCc1cccc(Cl)c1)N(CC)CC` [TCMDC-131820] it was 122%.
